CHO-K1 Ca antag: counter-screen for M1 antagonists: effect in parental CHO-K1 cells; ATP-induced calcium, Fluo-8 fluorescence; inhibition, % at 3 µM; 360,000 tested, 0.6% active; AID 602250;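 active = inhibition above a per-plate cutoff, the plate's mean sample inhibition plus 3 SD, cut at about 24% in these data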;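 also: 0% = DMSO plus EC80 ATP and 100% = DMSO alone without ATP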
CHRM1 agonist: activates human CHRM1 receptor; P11229; CHO-K1 hM1, Fluo-8 calcium fluorescence, agonist mode; 0% DMSO, 100% acetylcholine EC100; activation, % at 3 µM; 360,000 tested, 0.33% active;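 active = activation above the run's mean compound activation plus 3 SD, cut at about 16% in these data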;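 also: peak over basal fluorescence ratio within a 140 s kinetic read after compound addition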
Target sequence (P11229 whole entry, looked up): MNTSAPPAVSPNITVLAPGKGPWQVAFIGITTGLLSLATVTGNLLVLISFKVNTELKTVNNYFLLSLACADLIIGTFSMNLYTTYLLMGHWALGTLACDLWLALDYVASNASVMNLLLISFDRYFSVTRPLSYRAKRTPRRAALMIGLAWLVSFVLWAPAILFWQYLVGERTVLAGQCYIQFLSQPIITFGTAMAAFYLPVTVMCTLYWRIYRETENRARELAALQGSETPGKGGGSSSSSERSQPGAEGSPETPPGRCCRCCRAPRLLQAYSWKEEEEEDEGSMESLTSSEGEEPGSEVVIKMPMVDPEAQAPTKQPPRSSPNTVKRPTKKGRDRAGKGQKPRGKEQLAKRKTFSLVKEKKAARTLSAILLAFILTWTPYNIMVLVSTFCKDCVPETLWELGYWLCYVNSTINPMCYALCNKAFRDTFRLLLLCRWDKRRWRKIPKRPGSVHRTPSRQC
M1 antag: antagonists of human M1 muscarinic receptor; CHO-K1 hM1, Fluo-8 calcium fluorescence, ACh EC80 antagonist; inhibition, % at 3 µM; 360,000 tested, 1.3% active;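 active = percent inhibition above its own plate's cutoff, namely the mean of that plate's compound wells plus 3 SD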;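 also: peak over basal fluorescence ratio during 140 s after agonist addition; 0% = ACh EC80 plus DMSO and 100% = DMSO alone without agonist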
M1 PAM: positive allosteric modulators of human M1 muscarinic receptor. P11229. CHO-K1 hM1, Fluo-8 calcium fluorescence, ACh EC20; 0% = ACh EC20, 100% = maximal ACh. activation, % at 3 µM. 360,000 tested, 0.088% active. AID 588819; in the data active = activation above about 19%, passing the limit was not always enough
CHO-K1 Ca PAM: counter-screen for M1 PAMs: effect in parental CHO-K1 cells. ATP EC20, Fluo-8 calcium fluorescence; 0% at ATP EC20, 100% at ATP max. activation, % at 3 µM. 360,000 tested, 0.02% active. AID 602247;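 active = activation above the run cutoff, the mean activation of all test compounds plus 3 SD, cut at about 40% in these data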;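 also: peak over basal fluorescence ratio in a 140 s read after ATP addition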
M1 ag parental: M1 agonist counterscreen hit in parental CHO-K1 cells | activation, % at 3 µM | Fluo-8 calcium fluorescence; scaled to maximal ATP response, vehicle zero | AID 602248 | 360,000 tested, 0.48% active; in the data active = activation above about 15%;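 also: untransfected CHO-K1 host cells lacking M1 receptor as counterscreen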
An asterisk follows results filed as active. Hits are enriched below; roughly 2.3% of the tested compounds scored in any of these assays.

`COc1ccc(Cn2cc(CN3CC(N(C)C)CS3(=O)=O)nn2)cc1` (stereo unspecified) gave CHO-K1 Ca antag -7.0, CHO-K1 Ca PAM 4.9 and M1 ag parental 1.2.
C/C(=N/OC(=O)c1c(-c2ccccc2Cl)noc1C)c1cnccn1 was read as CHO-K1 Ca antag -0.6, CHRM1 agonist -2.9, M1 antag 74.4*, M1 PAM -19.7, CHO-K1 Ca PAM 5.7 and M1 ag parental 1.7.
For CCCn1cc(SCC(=O)Nc2cc(C)on2)c2ccccc21 the results were CHO-K1 Ca antag -8.5, CHRM1 agonist -3.4, M1 antag -25.3, M1 PAM 17.2, CHO-K1 Ca PAM 7.6 and M1 ag parental 0.4.
Cc1ccc(C(=O)N2CCC(N3CCC(C(=O)N4CCOCC4)CC3)CC2)cc1 was read as CHO-K1 Ca antag -6.2, CHRM1 agonist -5.1, M1 antag -13.6, M1 PAM 6.9, CHO-K1 Ca PAM 3.7 and M1 ag parental 0.0.
Screening COC(=O)c1[nH]c2ccccc2c1NC(=O)CNC1CCCCC1 returned CHO-K1 Ca antag 4.8, CHRM1 agonist 1.5, M1 antag 37.7*, M1 PAM -11.8, CHO-K1 Ca PAM 9.7 and M1 ag parental 4.9.
Screening CCOc1ccccc1CNC(=O)C1CCCN(c2nnc(C)c3c(C)n(-c4ccccc4)nc23)C1 (stereo unspecified) returned CHO-K1 Ca antag -22.9, CHRM1 agonist -5.8, M1 antag 42.8*, M1 PAM -18.7, CHO-K1 Ca PAM 4.3 and M1 ag parental -1.8.
For CC1CC(C)CN(C(=O)/C(=C\c2ccccc2)c2ccccc2)C1 (stereo unspecified) the results were CHO-K1 Ca antag -0.2, CHRM1 agonist -9.5, M1 antag -5.8, M1 PAM 3.8, CHO-K1 Ca PAM 9.1 and M1 ag parental 0.1.
O=C(NCCCN1CCc2ccccc2C1)Nc1ccc(Br)cc1 was read as CHO-K1 Ca antag -4.5, CHRM1 agonist -0.9, M1 antag 43.6*, M1 PAM -14.1, CHO-K1 Ca PAM 19.2 and M1 ag parental 5.6.
For CCOC(=O)C1CCCN(C2CC(=O)N(c3cccc(C)c3)C2=O)C1 (stereo unspecified) the results were CHO-K1 Ca antag 2.4, CHRM1 agonist 46.9*, M1 antag 22.6, M1 PAM -22.9, CHO-K1 Ca PAM -2.1 and M1 ag parental 0.1.
For C=C(C)COc1ccc(-c2n[nH]c(C)c2-c2ccc(OC)c(OC)c2)c(O)c1 the results were CHO-K1 Ca antag 55.3*, CHRM1 agonist -0.2, M1 antag -7.0, M1 PAM 8.3, CHO-K1 Ca PAM -11.6 and M1 ag parental -1.1.
COc1c(C)cc(C(O)c2ncc(-c3ccc(C(F)(F)F)cc3)[nH]2)cc1C (stereo unspecified) was read as CHO-K1 Ca antag -5.9, CHRM1 agonist -2.3, M1 antag 9.3, M1 PAM -6.0, CHO-K1 Ca PAM 0.4 and M1 ag parental 0.4.
`C[C@@H]1CN([C@@H](C)CO)C(=O)c2cc(Br)cnc2O[C@H]1CN(C)Cc1ccccc1C(=O)O` gave CHO-K1 Ca antag 0.1, CHRM1 agonist -2.2, M1 antag -20.6, M1 PAM 16.8, CHO-K1 Ca PAM -2.5 and M1 ag parental 0.1.
Screening CCc1cc(C(=O)Nc2cc(S(=O)(=O)N3CCCCC3)ccc2N2CCN(C)CC2)sc1C returned CHO-K1 Ca antag 1.7, CHRM1 agonist -1.4, M1 antag -0.9, M1 PAM -7.2, CHO-K1 Ca PAM -1.0 and M1 ag parental 2.7.
CCCS(=O)(=O)NC(=O)C1(C)CCN(C(=O)c2ccccc2Br)C1 (stereo unspecified) was read as CHO-K1 Ca antag 1.5, CHRM1 agonist 3.1, M1 antag -26.8, M1 PAM 26.6*, CHO-K1 Ca PAM 15.5 and M1 ag parental 0.3.
CCOC(=O)C1CCCN(C(=O)c2[nH]c(C(F)(F)F)nc2-c2ccccc2)C1 (stereo unspecified) was read as CHO-K1 Ca antag -0.3, CHRM1 agonist 16.6*, M1 antag -9.1, M1 PAM -10.0, CHO-K1 Ca PAM -8.3 and M1 ag parental 0.0.

Assay outcomes: PubChem, The Scripps Research Institute Molecular Screening Center
